What was measured:
[1] = molecular target: Tyrosine-protein kinase SYK (Homo sapiens) (UniProt P43405); details: at 10 µM
[2] = molecular target: T1, Mitogen-activated protein kinase kinase kinase 7 (Homo sapiens) (UniProt O43318); details: at 1 µM
T1 sequence (whole entry): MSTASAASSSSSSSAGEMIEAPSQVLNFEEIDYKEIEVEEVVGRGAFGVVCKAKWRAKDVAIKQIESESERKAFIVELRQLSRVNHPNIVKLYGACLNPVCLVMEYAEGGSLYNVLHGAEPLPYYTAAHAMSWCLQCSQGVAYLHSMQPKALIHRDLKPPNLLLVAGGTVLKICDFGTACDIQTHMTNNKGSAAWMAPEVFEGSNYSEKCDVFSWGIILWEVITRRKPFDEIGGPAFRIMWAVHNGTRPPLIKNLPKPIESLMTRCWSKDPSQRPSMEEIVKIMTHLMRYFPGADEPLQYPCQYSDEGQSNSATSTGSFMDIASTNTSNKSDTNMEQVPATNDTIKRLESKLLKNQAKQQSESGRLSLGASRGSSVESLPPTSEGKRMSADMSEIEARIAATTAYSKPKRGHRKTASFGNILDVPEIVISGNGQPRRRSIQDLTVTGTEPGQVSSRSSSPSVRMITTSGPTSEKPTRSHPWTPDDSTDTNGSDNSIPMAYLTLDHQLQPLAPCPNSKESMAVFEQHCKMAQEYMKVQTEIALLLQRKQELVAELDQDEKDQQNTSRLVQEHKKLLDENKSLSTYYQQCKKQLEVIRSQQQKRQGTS

[3] = molecular target: T1, Mitogen-activated protein kinase kinase kinase 7 (Homo sapiens); details: at 10 µM
[4] = molecular target: T2, Serine/threonine-protein kinase TAO1 (Homo sapiens) (UniProt Q7L7X3); details: at 1 µM
T2 sequence (whole entry): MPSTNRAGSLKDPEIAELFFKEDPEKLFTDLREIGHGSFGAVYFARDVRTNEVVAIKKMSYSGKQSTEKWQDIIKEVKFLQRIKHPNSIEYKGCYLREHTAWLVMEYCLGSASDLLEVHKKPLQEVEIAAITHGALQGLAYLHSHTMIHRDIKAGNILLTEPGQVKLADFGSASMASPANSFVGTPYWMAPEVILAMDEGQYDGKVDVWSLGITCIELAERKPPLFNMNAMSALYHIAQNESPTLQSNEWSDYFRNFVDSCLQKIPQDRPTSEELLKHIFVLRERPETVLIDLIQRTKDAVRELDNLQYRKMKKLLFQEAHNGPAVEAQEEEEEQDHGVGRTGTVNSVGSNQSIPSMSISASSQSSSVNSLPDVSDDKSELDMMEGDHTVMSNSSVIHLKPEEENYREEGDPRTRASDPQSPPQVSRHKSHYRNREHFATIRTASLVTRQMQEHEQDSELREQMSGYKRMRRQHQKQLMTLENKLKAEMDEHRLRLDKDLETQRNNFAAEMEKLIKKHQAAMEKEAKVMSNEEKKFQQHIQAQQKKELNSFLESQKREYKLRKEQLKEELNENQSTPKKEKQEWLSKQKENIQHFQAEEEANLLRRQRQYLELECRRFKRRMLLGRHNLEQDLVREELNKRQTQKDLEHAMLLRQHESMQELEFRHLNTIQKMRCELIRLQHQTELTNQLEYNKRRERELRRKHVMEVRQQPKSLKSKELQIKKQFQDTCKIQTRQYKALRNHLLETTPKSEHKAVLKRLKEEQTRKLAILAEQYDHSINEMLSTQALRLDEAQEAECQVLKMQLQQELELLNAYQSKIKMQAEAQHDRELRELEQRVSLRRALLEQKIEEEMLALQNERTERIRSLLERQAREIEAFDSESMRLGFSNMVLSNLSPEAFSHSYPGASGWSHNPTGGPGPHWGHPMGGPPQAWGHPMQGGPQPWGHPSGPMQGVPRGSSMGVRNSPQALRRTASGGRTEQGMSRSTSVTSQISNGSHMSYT

[5] = molecular target: T2, Serine/threonine-protein kinase TAO1 (Homo sapiens); details: at 10 µM
[6] = molecular target: T3, Serine/threonine-protein kinase TAO2 (Homo sapiens) (UniProt Q9UL54); details: at 1 µM
T3 sequence (whole entry): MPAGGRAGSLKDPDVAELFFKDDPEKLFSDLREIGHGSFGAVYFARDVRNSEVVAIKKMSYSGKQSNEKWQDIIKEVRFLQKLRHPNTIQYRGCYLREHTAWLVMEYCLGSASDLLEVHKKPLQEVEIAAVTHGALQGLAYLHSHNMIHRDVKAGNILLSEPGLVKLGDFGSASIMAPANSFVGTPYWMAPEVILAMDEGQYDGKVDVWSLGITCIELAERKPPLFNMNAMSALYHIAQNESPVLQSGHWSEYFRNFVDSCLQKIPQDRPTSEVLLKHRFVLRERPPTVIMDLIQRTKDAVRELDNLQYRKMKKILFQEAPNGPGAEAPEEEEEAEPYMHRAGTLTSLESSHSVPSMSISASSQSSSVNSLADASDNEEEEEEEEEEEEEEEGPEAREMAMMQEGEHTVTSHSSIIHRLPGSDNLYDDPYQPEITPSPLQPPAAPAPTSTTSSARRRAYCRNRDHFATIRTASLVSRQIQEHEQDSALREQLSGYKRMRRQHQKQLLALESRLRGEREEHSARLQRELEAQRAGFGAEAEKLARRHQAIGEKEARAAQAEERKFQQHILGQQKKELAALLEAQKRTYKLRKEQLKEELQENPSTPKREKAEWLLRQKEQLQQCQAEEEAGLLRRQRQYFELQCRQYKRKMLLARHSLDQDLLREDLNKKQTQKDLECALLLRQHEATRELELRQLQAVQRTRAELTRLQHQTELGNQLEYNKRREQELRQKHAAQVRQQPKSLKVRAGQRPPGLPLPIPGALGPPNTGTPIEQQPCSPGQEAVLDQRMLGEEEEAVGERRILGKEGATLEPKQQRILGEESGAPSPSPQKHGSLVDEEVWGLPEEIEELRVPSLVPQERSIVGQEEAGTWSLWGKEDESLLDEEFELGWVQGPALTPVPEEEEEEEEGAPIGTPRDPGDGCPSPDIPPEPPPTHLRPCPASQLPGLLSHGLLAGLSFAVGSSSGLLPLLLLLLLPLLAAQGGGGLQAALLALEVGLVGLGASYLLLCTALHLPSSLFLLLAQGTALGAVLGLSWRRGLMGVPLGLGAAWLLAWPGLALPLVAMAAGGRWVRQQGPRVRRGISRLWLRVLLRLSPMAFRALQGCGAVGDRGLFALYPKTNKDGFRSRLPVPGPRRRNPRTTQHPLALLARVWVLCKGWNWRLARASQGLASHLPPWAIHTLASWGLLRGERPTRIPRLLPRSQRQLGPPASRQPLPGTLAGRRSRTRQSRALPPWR

[7] = molecular target: T3, Serine/threonine-protein kinase TAO2 (Homo sapiens); details: at 10 µM
[8] = molecular target: T4, Serine/threonine-protein kinase TAO3 (Homo sapiens) (UniProt Q9H2K8); details: at 1 µM
T4 sequence (whole entry): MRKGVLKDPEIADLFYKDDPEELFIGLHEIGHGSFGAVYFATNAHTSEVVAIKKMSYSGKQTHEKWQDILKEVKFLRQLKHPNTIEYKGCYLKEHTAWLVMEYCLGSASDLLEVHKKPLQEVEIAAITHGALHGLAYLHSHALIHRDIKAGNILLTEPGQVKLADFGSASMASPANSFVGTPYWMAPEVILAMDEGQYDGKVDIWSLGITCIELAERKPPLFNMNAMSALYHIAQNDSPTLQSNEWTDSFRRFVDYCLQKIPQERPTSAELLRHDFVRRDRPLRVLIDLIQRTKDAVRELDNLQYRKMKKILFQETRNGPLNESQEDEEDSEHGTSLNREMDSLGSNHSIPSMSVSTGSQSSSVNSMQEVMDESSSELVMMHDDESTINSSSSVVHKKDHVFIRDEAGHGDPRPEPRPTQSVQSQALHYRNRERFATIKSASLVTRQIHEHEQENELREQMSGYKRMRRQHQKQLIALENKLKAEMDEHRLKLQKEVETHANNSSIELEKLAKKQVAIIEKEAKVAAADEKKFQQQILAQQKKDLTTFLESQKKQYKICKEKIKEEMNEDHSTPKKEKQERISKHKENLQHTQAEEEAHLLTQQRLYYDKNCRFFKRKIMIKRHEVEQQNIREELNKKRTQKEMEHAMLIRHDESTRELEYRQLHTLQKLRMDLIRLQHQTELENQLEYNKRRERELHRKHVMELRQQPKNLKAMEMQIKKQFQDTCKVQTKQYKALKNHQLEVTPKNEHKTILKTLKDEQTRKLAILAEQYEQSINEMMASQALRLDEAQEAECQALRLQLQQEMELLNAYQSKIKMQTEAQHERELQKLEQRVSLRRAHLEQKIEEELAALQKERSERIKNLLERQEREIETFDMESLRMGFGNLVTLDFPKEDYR

COc1cc2ncnc(N3CCN(C(=O)Nc4ccc(Oc5ccccc5)cc4)CC3)c2cc1OC
residual activity [1]: 83% | residual activity [2]: 85% | residual activity [3]: 82% | residual activity [4]: 94% | residual activity [5]: 78% | residual activity [6]: 95% | residual activity [7]: 64% | residual activity [8]: 85%
